# From PubChem
# Hits are enriched below; roughly 7.9% of the tested compounds scored in any of these assays.
# HT1080 IDH1KD tx: HT-1080 IDH1 knockdown cell toxicity (counter line); HT-1080 IDH1 knockdown viability, ATP luminescence, 48 h; Potency, µM (doses to about 46.1 µM), inactives show top-dose activity, negative = toxicity, most hits filed as cytotoxic; 360,000 tested, 2% active;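 further: 0% = DMSO wells and -100% = cell-free medium wells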
#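 Assay cells: HT-1080 with IDH1 knockdown, 750 per well, RPMI/5% FBS. Exposure: 48 h at 37 °C following 2 h pre-incubation. Read: CellTiter-Glo luminescence; fitted concentration-response, curve class assigned.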
# KB-V1 MDR tox: kills drug-selected multidrug resistant KB-V1 cells; 400,000 tested, 3.4% active; KB-V1 MDR cells viability, CellTiter-Glo, 72 h; Potency, µM (series often up to 46.1 µM), most hits filed as cytotoxic; further: on the % scale 0 is the no-effect control and ±100 the full control effect; nearly all actives have a fitted effect of over 60% in size
#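 Potencies derive from concentration-effect curves fitted to normalized luminescence (CellTiter-Glo) of KB-V1 cells treated for 72 h at 37 degrees C in phenol-red-free DMEM containing 10% FBS.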
# SW480 rereplic: inducers of DNA re-replication in SW480 colon cancer cells | SW480 DNA re-replication, Hoechst DNA content imaging, 48 h | Potency, µM (top dose mostly 46.1 µM), without a hit: at the top dose re-replication activation, usual class: activators | 340,000 tested, 1.8% active | AID 624297; further: % of control where 0% means no effect; nearly all actives have a fitted effect of over 55% in size
#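 First, 250 cells per well were seeded. Next, compound or vehicle (23 nL) was pinned in, plates sat 48 hr at 37 C. Finally Hoechst was added for 40 min before fluorescence scanning.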
# KB-3-1 tox: kills parental KB-3-1 adenocarcinoma cells. Potency, µM (doses to about 46.1 µM), most hits filed as cytotoxic. 400,000 tested, 1.4% active. AID 1347075. KB-3-1 viability, CellTiter-Glo ATP luminescence, 72 h; further: on the % scale 0 is the no-effect control and ±100 the full control effect; nearly all actives have a fitted effect of over 60% in size
#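 Parental KB-3-1 adenocarcinoma cells in phenol-red-free DMEM with 10% FBS were pin-treated with compounds at several concentrations, incubated 72 h at 37 °C, and viability read by CellTiter-Glo luminescence; concentration-effect curves were fitted after normalization.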
# HT1080-NT tox: kills 2HG-producing HT-1080-NT fibrosarcoma cells | HT-1080-NT fibrosarcoma viability, CellTiter-Glo ATP luminescence, 48 h | 360,000 tested, 1.6% active | Potency, µM (series often up to 46.1 µM), inactives show top-dose activity, negative = less viability, hits mostly cytotoxic;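 further: NT is the 2HG producing partner of a matched IDH1 knockdown line; 0% = DMSO-treated cells and -100% = media-only wells without cells; nearly all actives have a fitted effect of over 55% in size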
#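 750 cells/well, RPMI + 5% FBS; 2 h settle, compound pin-transfer, 48 h at 37 degrees C. CellTiter-Glo 10 min RT, luminescence. Normalized to DMSO and media-only wells.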
# MCF10A rerep: inducers of DNA re-replication in MCF 10A breast cells; AID 624296; 350,000 tested, 2.9% active; MCF 10A DNA re-replication, Hoechst nuclear intensity, 48 h; Potency, µM (highest dose often 46.1 µM), without a hit: at the top dose activity, positive = re-replication, actives largely listed as activators; further: % of control where 0% means no effect; nearly all actives have a fitted effect of over 50% in size
# An asterisk follows results filed as active; i = inactive; u = inconclusive; x = not tested or not shown; [ ] = dose if it differs, or a comment. The call rests on the fitted dose curve; in most records, active means well fitted curve in the direction sought with a large enough effect; inconclusive means small, poorly fitted or top-dose-only effect, or another doubt; inactive means no such curve, though single readings can be large; an effect the other way counts as inactive or inconclusive. Potency means the concentration at half of the fitted maximal effect.
SMILES,HT1080 IDH1KD tx,KB-V1 MDR tox,SW480 rereplic,KB-3-1 tox,HT1080-NT tox,MCF10A rerep
CC(C)COc1ccc2[nH]c3c(c2c1)CCCC3=O,-3%,0.18µM*,-4%,0.92µM*,0%,0%
Oc1cc(-c2cccnc2)cc2cccnc12,x,u,u,u,x,10µM*
COC(=O)c1[nH]c2ccc(C)cc2c1NC(=O)C(C)N1CCN(C2CCCCC2)CC1 (stereo not given),-5%,i,-4%,i,u,-3%
CCN1CCN(CCCNC(=O)c2ccc3c(c2)N(Cc2ccc(C)cc2)CCS3)CC1,u,i,15µM*,u,u,15%
Cc1c(C(C)C)c(=O)n(-c2ccc(S(=O)(=O)NCc3ccccc3)cc2)n1C,u,2.6µM*,-8%,u,u,26%
Cc1ccc(NC(=O)CSc2nnc(Cc3csc(C)n3)o2)cc1,1%,i,7%,i,-7%,-1%
COc1cccc(-c2cnc3c(NC(C)=O)cc(-c4ccc(C(=O)N5CCOCC5)cc4)cn23)c1,21µM*,i,x,i,u,x
Oc1ccc(/C=N/Nc2ccc(C(F)(F)F)cn2)cc1,u,i,9.2µM*,u,u,-1%
CCc1nn2c(=O)cc(COC(=O)CNC(=O)COc3ccc(C)cc3)nc2s1,x,i,x,i,x,x
CC(C)CCN(Cc1ccco1)C(=O)Cn1ncc2c([nH]c3ccccc32)c1=O,x,i,x,i,x,x
Cn1nnnc1Sc1ncnc2scc(-c3cccc(F)c3)c12,x,i,4%,i,x,u
Cc1cc(C)cc(N2C(=O)CC(N3CCOCC3)C2=O)c1 (stereo not given),2%,i,22%,i,3%,18µM*
CCc1cccc(NC(=O)Cn2c(=O)c(C(F)(F)F)nc3ccccc32)c1,x,i,x,i,x,x
Cc1cccc(N2CC(c3nc4ccc(C)cc4[nH]3)CC2=O)c1 (stereo not given),x,i,x,i,x,x
COc1ccccc1C(=O)n1nc(-c2ccccc2)nc1NCc1ccco1,2%,u,-8%,i,9%,-4%
CC(Nc1nc(-c2ccccc2)nc2ccccc12)c1ccccc1 (stereo not given),-17%,i,-1%,u,u,u
COc1ccc(-c2csc(NC(=O)c3ccccc3NS(=O)(=O)c3ccc(F)c(F)c3)n2)cc1,1.6µM*,4.1µM*,u,5.2µM*,u,13µM*
CN(C)c1ccc(-c2c3ccccc3nc3ccccc23)cc1,x,i,x,u,x,x
CCc1ccc(-c2cc(C)no2)cc1S(=O)(=O)N1CCOc2ccccc21,u,21µM*,26%,i,u,u
O=C(c1cccs1)n1nc(-c2ccccc2)nc1NCc1ccc(F)cc1,-11%,13µM*,1%,u,17%,72%
COc1ccc(C)cc1NC(=O)c1nn(-c2ccccc2)cc1OC,15µM*,u,22%,u,15µM*,23µM*
COCCCNC(=O)c1c(N)n(-c2ccc3c(c2)OCO3)c2nc3ccccc3nc12,u,i,6.5µM*,i,u,10µM*
Cc1[nH]n(-c2ccccc2)c(=O)c1N=Nc1c(O)cc(S(=O)(=O)N(C)C)c2ccccc12,9.2µM*,i,5.8µM*,u,u,-38%
CCOC(=O)C1CCN(c2cc(C)nc3cc(-c4cccc(F)c4)nn23)CC1,15%,i,u,i,8%,4.1µM*
Cc1ccc(C)c(N2CCN(C(=O)Cn3ncc4ccsc4c3=O)CC2)c1,x,4.1µM*,x,16µM*,x,x
SMILES,HT1080 IDH1KD tx,KB-V1 MDR tox,SW480 rereplic,KB-3-1 tox,HT1080-NT tox,MCF10A rerep
c1ccc(Nc2nc(-c3ccccc3)c(-c3ccccc3)s2)cc1,u,x,x,x,-28%,x
Cc1cccc(-n2cc(CNCCc3nc(C)cc(C)n3)c(-c3cccc(F)c3)n2)c1,u,i,23µM*,i,u,4.1µM*
Cc1ccsc1C(=O)NCC(c1cccs1)N1CCOCC1 (stereo not given),u,u,x,i,18µM*,x
Cn1c(C(=O)N(Cc2ccccc2)Cc2ccccn2)cc2sccc21,u,i,-6%,i,u,1%
CCc1cc(=O)oc2cc(C)c(CN3CCCCC3)c(O)c12,-1%,16µM*,-5%,i,-5%,23%
O=C(N/N=C/c1cccc2ccccc12)c1n[nH]c2c1CCCC2,1.5µM*,2.6µM*,5.8µM*,4.1µM*,1.5µM*,u
COc1ccc(C)cc1S(=O)(=O)N1CCN(C/C=C/c2ccccc2)CC1,-5%,18µM*,-3%,i,-4%,0%
O=C1CSC(=S)N1Cc1ccccc1,-8%,i,x,u,-3%,x
CN(Cc1cccc(Cl)c1)C(=O)C1CCN(C(=O)Nc2ccccc2)CC1,-1%,i,-4%,i,0%,10%
N=C(N)SCc1cn(-c2ccccc2)nc1-c1ccc(Br)cc1,5.2µM*,18µM*,18%,u,5.2µM*,u
COC(=O)c1c(N)n(CCCN2CCOCC2)c2nc3ccccc3nc12,18%,i,u,i,8%,u
Cc1sc2ncn(CC(=O)N3CCN(c4ccccc4F)CC3)c(=O)c2c1S(=O)(=O)N1CCN(c2ncccn2)CC1,x,i,x,i,x,x
O=C(NCc1ccco1)C(c1ccccc1)N(CC1CCCO1)C(=O)Cn1nnc2ccccc21 (stereo not given),0%,21µM*,u,i,-4%,-4%
CCOC(=O)c1c(C)[nH]c(C)c1S(=O)(=O)N1CCCC(C(=O)Nc2ccc(F)cc2F)C1 (stereo not given),x,i,x,i,x,x
CC1CCN(C(=O)COC(=O)c2cc(Cl)c3c(c2)OCO3)CC1,3%,21µM*,-1%,i,3%,-2%
Cc1ccc(-n2c(N)c(S(=O)(=O)c3ccccc3)c3nc4ccccc4nc32)cc1,16%,i,-20%,i,20%,-13%
CCOc1ccccc1N(C(=O)c1snc(C(N)=O)c1N)C(C(=O)NC1CCCC1)c1ccco1 (stereo not given),-1%,10µM*,2%,i,-6%,15%
N#Cc1cccc(NC(=O)c2cc(C3CCCCN3S(=O)(=O)c3cccc4cccnc34)on2)c1 (stereo not given),-9%,i,x,i,0%,x
CCCc1cc(=O)n2[nH]c(NC(=O)c3ccc(C(C)(C)C)cc3)nc2n1,x,i,x,i,x,x
COCCn1c(C)cc(C(=O)CSc2nncn2-c2ccccc2)c1C,11%,10µM*,0%,i,-1%,1%
CC(=O)Nc1ccc(C(=O)OCC(=O)N(Cc2ccccc2)C(C)(C)C)cc1,4%,15µM*,-13%,i,0%,4%
